PubChem BioAssay AID1159580 (chemical genetic matrix, 2015)
Several values for one entry are separate records, joined by “and”; a condition that tells them apart may be missing. Equal entries are not always repeated. Out of some 5,500 compounds screened, about 2,000 (36%) were called active. Inconclusive results (about 18%) are left out. Rule as the data show it: active = normalized growth mostly below about 0.91 (no sharp cut-off); inconclusive = no clear call, values can overlap the other calls; inactive = mostly above about 0.92. Some of the results follow.

Test: chemical genetic growth profiling, strain panel (AID 1159580);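 also: tested at 20 µM; growth read once vehicle control cultures reached saturation at 30 °C; 1 = growth at the plate median or of vehicle wells; lower values mean less growth of the strain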
Settings: S. cerevisiae deletion strains, growth OD

Measured: normalized growth

NC1=NCCN1CC(=O)O
inactive: locus YAL013W, strain DEP1, active compounds read low 0.99 | locus YAL021C, strain ccr4, active compounds read low 1.02 | locus YAL026C, strain drs2, active compounds read low 1.02 | locus YAL030W, strain snc1, active compounds read low 1.03 | locus YBL061C, strain skt5, active compounds read low 1.01 | locus YBR009C, strain hhf1, active compounds read low 1 | locus YBR021W, strain FUR4, active compounds read low 1 | locus YBR023C, strain chs3, active compounds read low 1.01 | locus YBR171W, strain sec66, active compounds read low 1.01 | locus YBR229C, strain ROT2, active compounds read low 0.96 | locus YBR231C, strain swc5, active compounds read low 1.01 | locus YBR279W, strain paf1, active compounds read low 1.01 | locus YCL011C, strain gbp2, active compounds read low 1.04 | locus YCL016C, strain dcc1, active compounds read low 1.01 | locus YCL029C, strain bik1, active compounds read low 0.997 | locus YCL069W, strain vba3, active compounds read low 1.01 | locus YCR088W, strain abp1, active compounds read low 1.02 | locus YDL005C, strain med2, active compounds read low 1.01 | locus YDL035C, strain GPR1, active compounds read low 0.989 | locus YDL040C, strain nat1, active compounds read low 1.01 | locus YDL074C, strain BRE1, active compounds read low 0.924 | locus YDL101C, strain DUN1, active compounds read low 0.961 | locus YDL134C, strain PPH21, active compounds read low 1.01 | locus YDL185W, strain tfp1, active compounds read low 0.986 | locus YDL192W, strain arf1, active compounds read low 0.992 | locus YDR001C, strain nth1, active compounds read low 1.01 | locus YDR069C, strain doa4, active compounds read low 1.02 | locus YDR101C, strain arx1, active compounds read low 0.996 | locus YDR137W, strain rgp1, active compounds read low 1.04 | locus YDR150W, strain NUM1, active compounds read low 0.986 | locus YDR159W, strain sac3, active compounds read low 0.958 | locus YDR162C, strain NBP2, active compounds read low 0.99 | locus YDR195W, strain ref2 1.02 | locus YDR297W, strain sur2, active compounds read low 1 | locus YDR318W, strain mcm21, active compounds read low 0.995 | locus YDR334W, strain swr1, active compounds read low 1.01 | locus YDR335W, strain msn5, active compounds read low 1.01 | locus YDR388W, active compounds read low 0.989 | locus YDR392W, strain spt3, active compounds read low 0.86 | locus YDR502C, strain sam2, active compounds read low 0.988 | locus YEL003W, strain gim4, active compounds read low 0.996 | locus YEL037C, strain rad23, active compounds read low 1.02 | locus YEL061C, strain CIN8 (second series), active compounds read low 1.03 | locus YEL061C, strain CIN8, active compounds read low 0.981 | locus YER015W, strain faa2, active compounds read low 1.02 | locus YER016W, strain bim1, active compounds read low 1.03 | locus YER110C, active compounds read low 0.988 | locus YER111C, strain swi4, active compounds read low 1.03 | locus YER155C, strain BEM2 (second series), active compounds read low 0.911 | locus YER155C, strain BEM2, active compounds read low 1 | locus YER167W, strain BCK2, active compounds read low 0.984 | locus YFR010W, strain ubp6, active compounds read low 1.01 | locus YGL078C, strain dbp3, active compounds read low 0.997 | locus YGL086W, strain mad1, active compounds read low 0.98 | locus YGL167C, strain pmr1, active compounds read low 1.01 | locus YGL173C, strain kem1, active compounds read low 1 | locus YGL227W, strain vid30, active compounds read low 1.04 | locus YGL240W, strain doc1, active compounds read low 1 | locus YGL248W, strain PDE1, active compounds read low 0.971 | locus YGL253W, strain hxk2, active compounds read low 1.01 | locus YGR135W, strain pre9, active compounds read low 1.01 | locus YGR229C, strain SMI1, active compounds read low 1.02 | locus YGR252W, strain gcn5, active compounds read low 1.01 | locus YHR013C, strain ard1, active compounds read low 0.996 | locus YHR027C, strain rpn1, active compounds read low 1.02 | locus YHR030C, strain SLT2, active compounds read low 0.998 and 0.992 | locus YHR079C, strain IRE1 (second series), active compounds read low 0.997 | locus YHR079C, strain IRE1, active compounds read low 0.992 | locus YHR094C, strain hxt1, active compounds read low 0.995 | locus YHR129C, strain ARP1, active compounds read low 0.999 | locus YHR142W, strain chs7, active compounds read low 0.992 | locus YHR200W, strain rpn10, active compounds read low 0.99 | locus YIL066C, strain RNR3, active compounds read low 0.966 | locus YIL073C, strain SPO22, active compounds read low 1.07 | locus YIL125W, strain kgd1, active compounds read low 0.984 | locus YIR030C, strain dcg1, active compounds read low 0.994 | locus YJL092W, strain hpr5, active compounds read low 1.01 | locus YJL095W, strain BCK1 (second series), active compounds read low 1.02 | locus YJL095W, strain BCK1, active compounds read low 0.969 and 0.972 | locus YJL115W, strain asf1, active compounds read low 1.02 | locus YJL129C, strain trk1, active compounds read low 1 | locus YJL134W, strain LCB3, active compounds read low 0.988 | locus YJL154C, strain vps35, active compounds read low 1.02 | locus YJL164C, strain tpk1, active compounds read low 0.986 | locus YJL166W, strain qcr8, active compounds read low 1 | locus YJL168C, strain set2, active compounds read low 0.989 | locus YJL187C, strain SWE1 (second series), active compounds read low 0.964 | locus YJL187C, strain SWE1, active compounds read low 1
